Screen size: about 16,000 compounds; about 240 (1.5%) were called active. The full list was thinned out, with actives kept by preference. A number with no mark means an inactive call. No stated cut-off is given here; in the data, active means activation above about 80%; inactive means the rest.

This passage reports activation results from PubChem BioAssay AID1044 (The Scripps Research Institute Molecular Screening Center, 2008).

The target in this test is Sphingosine 1-phosphate receptor 1 (Homo sapiens) (UniProt P21453). Put plainly: activates the human S1P1 receptor (AID 1044). The conditions noted are these: S1P1 agonist cell-based reporter assay; at 4.5 µM; stronger effect = higher value.
Chain of Sphingosine 1-phosphate receptor 1 (Homo sapiens) (P21453 whole entry, looked up): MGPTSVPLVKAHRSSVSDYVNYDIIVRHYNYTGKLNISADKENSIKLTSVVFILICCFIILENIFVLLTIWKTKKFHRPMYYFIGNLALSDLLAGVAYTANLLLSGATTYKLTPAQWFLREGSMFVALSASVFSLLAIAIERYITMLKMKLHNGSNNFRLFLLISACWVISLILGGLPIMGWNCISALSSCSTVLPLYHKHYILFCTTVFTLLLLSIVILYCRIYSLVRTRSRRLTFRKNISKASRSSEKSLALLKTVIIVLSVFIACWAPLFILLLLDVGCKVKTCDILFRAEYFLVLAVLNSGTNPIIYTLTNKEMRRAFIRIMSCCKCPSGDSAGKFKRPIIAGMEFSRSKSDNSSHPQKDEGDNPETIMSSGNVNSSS
For `O=C(O)Cc1csc(NC(=O)CSc2nnnn2-c2ccc(O)cc2)n1`, the activation was 0.38%. On to `CC1(C)CC(=O)C(N=Nc2c(F)cccc2F)=C(O)C1`, for which the activation is 7.55%. For `CCOC(=O)NC(=S)NC12CC3CC(CC(C3)C1)C2`, the activation is -14.8%. Turning to `O=C1CC(c2ccccc2)C(=O)N1Cc1cccs1` (configuration not stated), the activation was 1.62%. Regarding `Cc1ccc([N+](=O)[O-])c(C(=O)NCC(=O)O)c1`, the activation was -20%. Under `CC(C)N(C(=O)c1ccc(-c2ccccc2F)cc1)C(C)C` stands 5.33%. For `CC(=O)c1cc([N+](=O)[O-])c(NC2CCCCC2)s1`, the activation was -14.1%. For `CC1CC(NC(=O)/C(C#N)=C/c2ccc[nH]2)CC(C)(C)C1` (configuration not stated), the activation was -5.85%. The figure for `O=C(NCCO)NCCSc1ccc(F)cc1` is -13.1%; for `Cn1ncc(Br)c1NC(=O)C(C)(C)C` it is 1.4%; for `NC(N)=N/C(N)=N/c1nnc(C(F)(F)F)s1` it is -5%. For `CN(C)/C=N/NC(=O)c1nc(-c2cccc(-n3cccc3)c2)no1`, the activation was -6.62%. Turning to `COC(=O)c1cc(S(=O)(=O)NCc2csc(-c3cccs3)n2)oc1C`, the activation is 4.78%.

For `Cc1nc(C(=O)NNC(=S)Nc2ccccc2C(F)(F)F)cs1`, the activation is -8.43%. Take `O/N=C(\c1ccccc1)c1ccccn1`: the activation is -7.69%. In the case of `Cc1ccc(Sc2cc(C)c(C)cc2N)c(C)c1`, the activation was 10.7%. The figure for `N#CCCSc1sc(=S)sc1SCCC#N` is 2.11%; for `Cc1cc2nc(C)c(C)nc2cc1C` it is -24.7%. Take `CCOC(=O)Cc1nc(N)ncc1C(=O)OCC`: the activation is -10.1%. As to `Fc1cccc(Cl)c1CN1CCN(c2ncnc3scc(-c4cccs4)c23)CC1`, the activation was 10.1%.

Consider `COC(=O)c1cc(OC)c(OC)cc1NC(=O)c1ccccc1C(=O)O`, for which the activation is 14.4%. As to `Cc1ccc(NC(=O)c2ccccc2NC(=O)c2ccccc2)cc1`, the activation is -30.9%. Take `C/C(=N\NC(=S)Nc1cccc(F)c1)c1ccco1`: the activation was -19.7%. `O=S(=O)(O)c1ncccn1`: the activation is 3.74%.

Consider `O=[N+]([O-])c1cc(C(F)(F)F)ccc1OCCO`, for which the activation is 8.3%. Consider `O=[N+]([O-])c1ccc(-c2nnnn2Cc2c(Cl)cccc2Cl)cc1`, for which the activation is 38.8%. `CC(C)NC(=O)NNc1c(Cl)cncc1Cl`: the activation is 8.17%.

In the case of `CCOC(=O)NC(=O)/C(=C/NC(C)C)C(=O)OCC`, the activation was 22.7%. Take `Clc1ccc(-c2csc(N/N=C\c3ccn[nH]3)n2)cc1`: the activation is 8.84%. As for `Cc1cc(C2=CSC3=NCCN23)ccc1Cl`, the activation was 8.4%. Take `Cn1cccc1CNC(=O)c1cc(F)cc2c1OCOC2`: the activation was 21.1%. Turning to `CCOC(=O)c1c(NC(=S)NC)sc2c1CCCC2`, the activation is -16.5%. As for `Clc1ccc(CO/N=C/c2nc3ccccc3s2)cc1`, the activation was 87% (active). `O=C(NNc1ccc(C(F)(F)F)cn1)c1ccccc1Cl`: the activation is -0.55%.

As for `Cc1[nH]ncc1S(=O)(=O)c1ccc(Cl)cc1`, the activation is 2.45%. In the case of `S=C(SCc1ncon1)N1CCSCC1`, the activation was -1.22%. In the case of `Clc1ccc(-c2csc(-c3cnccn3)n2)s1`, the activation was 1.06%. The figure for `CN(C)/C=C/C(=O)c1cc(C(C)(C)C)cc(C(C)(C)C)c1O` is 19.8%. As for `Cc1nc(C)c(-c2ccnc(-c3ccc(Cl)cc3)n2)s1`, the activation is -14.5%. In the case of `COC(=O)c1sccc1Oc1ccc(Cl)cc1[N+](=O)[O-]`, the activation was 13.2%. The figure for `CC(=O)Nc1ccc(S(=O)(=O)NNc2c(Cl)cncc2Cl)cc1Cl` is 80.4% (active); for `O=C1c2ccccc2C(=O)N1CCCN1CCN(Cc2c(F)cccc2Cl)CC1` it is -0.27%. As to `NNC(=O)c1csc(COc2ccc(C3SCCS3)cc2)n1`, the activation is 83% (active). Turning to `N/C(=N\OS(=O)(=O)c1ccc(C(F)(F)F)cc1)C1CSCCS1` (configuration not stated), the activation was 6.24%. Under `CCOC(=O)c1c(NC(=S)Nc2ccccc2)sc2c1CCN(C)C2` stands -17.2%. Turning to `O=C1NC(=O)c2cc([N+](=O)[O-])c(Sc3c(Cl)cccc3Cl)cc21`, the activation is 16.5%.

Take `N#Cc1cn(C2CCCCC2)c(=O)[nH]c1=O`: the activation is 15.6%. In the case of `O=C(NCc1cccnc1)c1ccccc1NC(=O)c1c(F)cccc1F`, the activation was 10.3%. `O=C(Nc1ccccc1C(=O)NCc1c(F)cccc1Cl)c1ccccc1Cl`: the activation was 15.3%. Consider `COc1cccc(NC(=S)N(CCC#N)C2CCCCC2)c1`, for which the activation was -17.6%. Consider `COC(=O)C(C#N)c1ccc(C(F)(F)F)cc1[N+](=O)[O-]` (configuration not stated), for which the activation is 14.5%. Regarding `CS/C(N)=N/N=C/c1cccs1`, the activation was -0.53%.

For `O=C(NCc1cccnc1)c1cnc2ccccc2n1`, the activation is -2.22%. For `CCOC(=O)c1sc(SC)c(-c2ccccc2)c1N`, the activation was 103% (active). Consider `COc1cc(CCN=Cc2ccccc2O)c([N+](=O)[O-])cc1OC`, for which the activation is -11.4%. In the case of `O=C(c1ccc(F)cc1)C1CCN(Cc2cn[nH]c2-c2ccccc2)CC1`, the activation was -8.25%. Regarding `COc1cccc(C(=O)c2sc3nsc(SCc4ccc(F)cc4)c3c2N)c1`, the activation was 50.7%. As for `O=C(Nc1cc2ccccc2s1)N1CCN(Cc2c(F)cccc2Cl)CC1`, the activation was 8.18%. Under `CC1=C(C(=O)O)N2C(=O)[C@H](NC(=O)[C@@H](N)c3ccccc3)C2SC1` (some centres not stated) stands 8.53%; under `O=c1oc2ccc(Cl)cc2cc1-c1ccc([N+](=O)[O-])cc1`, -9.38%; under `N#Cc1ccc(OS(=O)(=O)c2cc(C(F)(F)F)cc(C(F)(F)F)c2)cc1`, 0.18%.

With `O=C(c1cnn(-c2ccc(Cl)cc2)n1)c1cccs1`, the activation was 3.48%. The figure for `N#Cc1cncc(Br)c1` is -9.98%. As for `Cc1noc(C)c1C(=O)N1CCOCC1`, the activation is -1.85%. Turning to `S=C(Nc1cccnc1)N1CCCN(Cc2ccc(Cl)cc2Cl)CC1`, the activation was 14.2%.

Consider `COC(OC)c1ccc(C#N)c(SCC(=O)Nc2ccc(C(F)(F)F)cc2)n1`, for which the activation was -16.6%. For `COC(=O)c1c(C(=O)OC)c2n(c1C)CCS2`, the activation is 10.2%. Consider `Cc1nc(C(F)(F)F)ccc1NC(=O)/C=C\C(=O)O`, for which the activation is -31%. As for `COC(=O)c1ccccc1NC(=S)NNC(=O)c1ccc([N+](=O)[O-])cc1`, the activation is -4.53%.

As to `Cn1nc(C(C)(C)C)c(NC(=O)c2sccc2Cl)c1C(C)(C)C`, the activation is -7.37%. For the molecule `CN(C)c1ccc(C=Nc2ccc(S(N)(=O)=O)cc2)cc1`, the activation is -3.85%. For the molecule `CSc1nc(N)n(-c2ccccc2)n1`, the activation is 5.77%. As for `Cc1cc(C(F)(F)F)nc2c(-c3noc(-c4ccccc4)n3)cnn12`, the activation is 23.9%. For the molecule `CNC(=O)NNC(=O)Cn1nnc(N2CCCCC2)n1`, the activation was -5.59%. Under `OC(COc1ccc(F)cc1)(c1ccccc1)c1ccccc1` stands -25.6%. For the molecule `CCOC(=O)c1sc(SCCS(=O)(=O)c2ccc(Cl)cc2)c(C#N)c1-c1ccccc1`, the activation is -6.04%. Take `Cn1c(=O)c(C#N)cn(-c2ccccc2)c1=O`: the activation was -15.9%.
